# Data: PubChem BioAssay AID651813 (National Center for Advancing Translational Sciences (NCATS), 2012)
# Values joined by “and” are separate entries in the source; they are usually repeats but may differ in a detail not shown here. Equal values may be shown once. About 1,100 (52%) of roughly 2,100 compounds were called active. Inconclusive results (about 27%) are left out. The set was probably picked from earlier hits. Some of the results follow. Unmarked numbers belong to inactive results. Calls come from the whole dose curve; as a rule, active = well fitted inhibition curve with a large enough effect; inconclusive = small, poorly fitted or top-dose-only effect; inactive = no such curve, though single readings can be large or run the other way.
# Biological target: DNA dC->dU-editing enzyme APOBEC-3G (Homo sapiens) (UniProt Q9HC16)
# Assay: qHTS for inhibitors of Vif-A3G interactions: Cherry picks counterscreen;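 note: hits raise yellow fluorescence by blocking Vif-driven A3G-eYFP degradation; nearly all actives have a fitted effect of over 70% in size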;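 for max response: max response given as percent of control signal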
# Details: HeLa A3G-eYFP + Vif (tagged APOBEC3G with the HIV-1 protein that degrades it), eYFP fluorescence, 24 h
# Excerpt: The recent discovery and characterization of host restriction factors, which provide a potent defense to invading retroviruses, has provided new targets for antiviral drug development. APOBEC3G (A3G) and APOBEC3F (A3F) are potent cytidine deaminases that block HIV-1 replication; HIV-1 expresses the Vif protein, which counteracts A3G and A3F by binding to them and inducing their proteasomal degradation. The Vif-A3G and Vif-A3F interactions provide two potential targets for development of small molecules which can interfere with the ability of Vif to degrade A3G or A3F. […] To identify inhibitors that can interfere with Vif mediated degradation of A3G and A3F, we have developed Hela cell lines that stably express A3G or A3F tagged with eYFP at the C-terminal end (A3G-eYFP or A3F-eYFP, respectively) and Vif. In the absence of an inhibitor, Vif induces degradation of A3G-eYFP and A3F-eYFP, and the cells are not fluorescent. In the presence of an inhibitor, it is expected that Vif will be unable to degrade A3G-eYFP and/or A3F-eYFP, resulting in an increase in yellow fluorescence. In this counterscreen assay, Vif A3G was screened against the cherry picks ordered from the MLSMR. NIH Chemical Genomics Center [NCGC] NIH Molecular Libraries Probe Centers Network [MLPCN] MLPCN Grant: MH093245 Assay Submitter (PI): Vinay Pathak, National Cancer Institute
# A3G-Vif cells were harvested from T225 flask and resuspended in phenol free OPTI-MEM medium with 5% FBS. Then 5 uL of 140,000 cells/mL resuspended cells was dispensed into each well of low base Aurora COC 1,536-well plates (black walled, clear bottom) using a Multidrop Combi dispenser. After overnight culture at 37 deg C with 5% CO2, a total of 23 nL of compounds at 5 selected concentrations from the NPC or positive control (2 mM stock of MG132) in DMSO was transferred to each well of the assay plate using a pintool (Kalypsys, San Diego, CA), and the plates were further incubated at 37 deg C with 5% CO2 for 24 hours. After that, the plates were measured on Acumen Explorer (TTP Lab Tech). The fluorescence was detected by 488 nm/Ex and […].
# Potency is the fitted concentration of half-maximal effect.
# Sequence of DNA dC->dU-editing enzyme APOBEC-3G (Homo sapiens) (Q9HC16 whole entry, looked up): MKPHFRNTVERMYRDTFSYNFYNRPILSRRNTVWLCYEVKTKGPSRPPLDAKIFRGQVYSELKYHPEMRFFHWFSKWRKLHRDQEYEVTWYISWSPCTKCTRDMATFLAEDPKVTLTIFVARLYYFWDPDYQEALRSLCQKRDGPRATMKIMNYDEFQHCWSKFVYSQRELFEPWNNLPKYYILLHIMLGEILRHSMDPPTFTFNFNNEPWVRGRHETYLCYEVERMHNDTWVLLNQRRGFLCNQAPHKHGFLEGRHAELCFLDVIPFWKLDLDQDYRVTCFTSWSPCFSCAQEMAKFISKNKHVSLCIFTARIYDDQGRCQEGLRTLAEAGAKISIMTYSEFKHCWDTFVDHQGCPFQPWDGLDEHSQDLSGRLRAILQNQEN
SMILES,max response,Potency
CCOC(=O)C(C)Oc1cccc2c(=O)n(CC(=O)NCc3ccco3)ccc12 (centres undefined),,1.4 µM (active)
COc1cc(CNCCSc2nnnn2C)ccc1OCc1c(F)cccc1Cl,28.9%,
COc1ccc(-c2cc(NC=O)c3ncc(-c4ccc(OC)c(OC)c4)n3c2)cc1OC,,5.59 µM (active)
O=C(NCc1ccco1)C1Cc2c(-c3cccc(F)c3)ccnc2O1 (centres undefined),,5.59 µM (active)
Cn1c(=O)c2cc(NC(=O)NCc3ccccc3)ccc2n1C/C=C/c1ccccc1,,15.8 µM (active)
CSc1nc2ccccc2cc1/C=C(\C#N)c1ccccc1,,6.27 µM (active)
CCOC(=O)c1[nH]c(C)c(C(=O)Nc2ccccc2F)c1C,,3.53 µM (active)
CC1(C)Cc2ccccc2C2CC(O)C(=O)N21 (centres undefined),,20.6 µM (active)
CC(=O)Oc1cccc(N2C(=O)c3cccc4c([N+](=O)[O-])ccc(c34)C2=O)c1,,15.8 µM (active)
O=C(NCc1ccc2c(c1)OCO2)c1cc([N+](=O)[O-])ccc1N1CCCCC1,,1.98 µM (active)
N#CC1=C2SCC(O)(c3ccccc3)N2C(=O)CC1c1ccccc1 (centres undefined),,5.59 µM (active)
Cc1cc(=O)oc2cc(OCC(=O)N3c4ccccc4CC3C)ccc12 (centres undefined),,4.44 µM (active)
CCc1ccc2nc(SCC(=O)N3CC(=O)Nc4ccccc43)c(C#N)cc2c1,,12.5 µM (active)
CCOC(=O)c1ccc(NC(=S)NC(=O)C2CCCC2)cc1,-2.63%,
CC1(C(=O)NCc2ccccc2)Cc2c(-c3cccc(C(N)=O)c3)ccnc2O1 (centres undefined),,6.27 µM (active)
N#CCSc1ccccc1NC(=O)COc1ccc(-c2nnco2)cc1,,12.5 µM (active)
c1ccc(-c2nccc(-c3ccc4c(c3)OCO4)n2)cc1,,4.98 µM (active)
Cc1c(C(=O)C(=O)N2CCCc3ccccc32)c2ccccc2n1C,,11.2 µM (active)
N#Cc1c(C(F)(F)F)cc(-c2cccs2)nc1SCC(=O)Nc1cccc(C(F)(F)F)c1,,20.6 µM (active)
Cc1ccc(NC(=O)CSc2ccccc2NC(=O)c2cccc(Cl)c2)cc1Cl,5.07%,

SMILES,max response,Potency
Cc1cc(/C=C/c2ccnc3ccccc23)ccc1N(C)C,,14.6 µM (active)
S=C(NC1CCCCC1)N(CCc1ccccc1)CCc1ccccc1,-10.7%,
CC(=O)c1cccc(NC(=O)C2CCCN(S(=O)(=O)c3cccc4nonc34)C2)c1 (centres undefined),11.2%,
CC[n+]1ccccc1/C=C/c1ccc(N(C)C)cc1,,20.6 µM (active)
Cn1cc(C2=C(c3ccc(Cl)cc3Cl)C(=O)NC2=O)c2ccccc21,,2.06 µM (active) and 8.2 µM (active)
CN1C(=O)C(O)(C2COC(C)(C)CC2=O)c2cc(Br)ccc21 (centres undefined),-0.606%,
Cc1ccc(NC(=S)N=Nc2c(O)n(C)c3ccc(S(=O)(=O)N4CCOCC4)cc23)cc1,0.754%,
COc1ccc(OCCCC(=O)N2CCN(S(=O)(=O)c3cccc(F)c3)CC2)cc1,2.87%,
Fc1ccc(CNc2nc3ccccc3n3nnnc23)cc1,,23.1 µM (active)
CCCCCCNc1ccc(/C=C/c2ccnc3ccccc23)cc1,,18.4 µM (active)
Cc1cccc(C)c1OCC(=O)N/N=C/c1ccc2c(c1)OCO2,,6.27 µM (active)
COc1ccc(NC(=O)c2c(Cl)n(C)c3ccccc23)cc1,,14 µM (active)
Fc1cccc(Cc2c(-c3ccco3)nc3ccc(Br)cn23)c1,,14 µM (active)
N#C/C(=C\c1ccc(N2CCOCC2)o1)C(=O)NC1CCCCC1,,17.7 µM (active)
Cc1cc(C)c[n+](-c2nc3ccccc3nc2[N-]S(=O)(=O)c2ccc(Br)s2)c1,,23.1 µM (active)
COc1cc(/C=N/Nc2ccc(Cl)nn2)cc(OC)c1O,-0.979%,
COc1cc2c(cc1OC)C(C)N(C(=O)c1cc(Cl)nc(Cl)c1)CC2 (centres undefined),,12.5 µM (active)
CCN(CC)C(=O)c1sc2nc(-c3cccs3)cc(-c3ccc(Cl)cc3)c2c1N,,15.8 µM (active)
COc1cc2c(c(OC)c1OC)-c1ccc(N(C)CC(OC)OC)c(=O)cc1[C@@H](NC(C)=O)CC2,,0.559 µM (active)
COc1cc(SC)ccc1C(=O)N1CCN(c2ccccc2OC)CC1,,5.59 µM (active)

SMILES,max response,Potency
O=C(NCC1CCCO1)c1nn2c(C(F)(F)F)cc(-c3cc(Br)cs3)nc2c1Br (centres undefined),,16.4 µM (active)
N#CC1=C(N)Oc2c(sc3ccccc23)C1c1ccco1 (centres undefined),,12.5 µM (active)
CCN1C(=O)/C(=C/c2ccc(N3CCCC3)cc2)NC1=S,47.9%,
c1ccc2c(c1)Cc1cc3ccccc3nc1-2,,1.64 µM (active)
COc1ccc(OC)c(NC(=O)c2sc3nc(Cc4ccccc4)cc(C(F)(F)F)c3c2N)c1,,3.66 µM (active)
O=C(NC(=S)N1CCN(c2ccccn2)CC1)c1ccccc1,-0.54%,
COc1cc(/C=C2\COC/C(=C\c3ccc(O)c(OC)c3)C2=O)ccc1O,,8.86 µM (active)
CN(C)c1ccc(/C=C(\C#N)C(=O)Nc2nc3c(s2)CCN(Cc2ccccc2)C3)cc1,,0.396 µM (active)
N#C/C(=C\c1ccc(Cl)cc1)c1nc2ncccc2[nH]1,-13.6%,
CC(=O)c1cccc(NC(=O)/C=C/c2ccc([N+](=O)[O-])s2)c1,,10.3 µM (active)
COc1ccccc1-c1cc(C(=O)NN)[nH]n1,14.5%,
CCOc1cc(S(=O)(=O)NCc2ccc(OC)cc2)c(OCC)cc1-n1cnnn1,,8.86 µM (active)
CCOc1ccc(NC(=O)Cn2c(=O)n(Cc3ccc(C(=O)NCc4ccc(C)cc4)cc3)c(=O)c3ccccc32)cc1,,13 µM (active)
Cn1cccc1/C=C1\SC(=Nc2cccc(O)c2)NC1=O,,11.2 µM (active)
COc1cc(OC)c(C2Nc3cccc4cccc(c34)N2)c(OC)c1,3.06%,
ClCc1nc2ccccc2n1Cc1ccccc1,,20.6 µM (active)
CCOC1=C/C(=C/c2c(N)n3nc(-c4ccccc4)sc3nc2=O)C=CC1=O,19.6%,
O=S(=O)(Nc1nc2ccccc2nc1N1CCN(c2ccccn2)CC1)c1ccc(Cl)cc1,,16.4 µM (active)
CC(C)n1cc(/C=C2\NC(=O)N(c3cccc(Cl)c3)C2=O)c2ccccc21,,14 µM (active)
